# Measured values reported in PubChem BioAssay.
# Where “and” joins values, the source holds several entries; their conditions need not be identical. Equal entries are not always repeated. Records with an inconclusive call do not appear. Calls of active or inactive are those of the source. Unless noted, no stated cut-off is given here; in the data, active means nuclear beta-catenin stimulation mostly above about 4.2% (no sharp cut-off); inactive means mostly below about 10%.
# What was measured:
# [1] = stimulators of nuclear beta-catenin in C2C12, primary screen, imaging, WNT3A-conditioned medium, mouse C2C12, NPC library (AID 1117326); conditions: stronger effect = higher value; further: reference of the scale not given here
# [2] = stimulators of insulin release from INS-1E, primary screen, cell-based, 5 mM glucose, NPC library (AID 1117329;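 active means compound raises insulin release from rat beta cells at 5 mM glucose, no numeric limit stated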; further: reference of the scale not given here); conditions: rat INS-1E insulin secretion, at 10 µM, stronger effect = higher value
# [3] = growth inhibition of GSK3B-pretreated HCT116 cells – cell-based, CellTiter-Glo, 0.2 to 20 µM (AID 1117336;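 active means compounds lowering colon cancer cell viability after pretreatment blocking the GSK3B kinase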); conditions: HCT116 viability after GSK3B inhibitor, at 20 µM, stronger effect = higher value
# [4] = inhibition of endothelial tube formation, primary screen, imaging, VEGF stimulated, CD31 staining, tube area, NPC library (AID 1117340;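 active means compound that reduces growth-factor-driven endothelial tube area in a mixed cell culture, no cutoff stated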); conditions: VEGF-stimulated ADSC/ECFC co-culture, at 10 µM, stronger effect = higher value
# [5] = glucagon-like peptide 1 release enhancers, primary assay, NCI-H716 cell line, NPC library (AID 1117341;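 active means compound raises GLP1 secretion from the human gut endocrine cells, with no numeric limit stated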; further: reference of the scale not given here); conditions: NCI-H716 cells, at 10 µM, stronger effect = higher value
# [6] = HCT116 colon cancer cell growth inhibition, primary screen, CellTiter-Glo luminescence, NPC library (AID 1117342;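 active means compounds that lower survival of HCT116 colon cancer cells in the luminescence readout, no numeric limit stated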); conditions: at 20 µM (top of the series)
# [7] = CellTiter-Glo luminescent readout of SW480 viability loss, NPC library primary (AID 1117343;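 active means compounds that lower viability of the colon cancer cells in the luminescence readout, with no numeric limit stated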); conditions: CellTiter-Glo luminescence; at 20 µM (top of the series) unless noted
# [8] = decreased DLD-1 cellular survival, CellTiter-Glo luminescent readout, NPC compound collection, primary HTS (AID 1117346;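 active means compounds that lower survival of DLD-1 colon cancer cells in the luminescence readout, no cutoff given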); conditions: DLD-1 viability, CellTiter-Glo luminescence; at 20 µM (top of the series)
# [9] = growth inhibition of DIPG glioma cells, dose response, cell-based, SU-DIPG-IV, MIPE4.0, CellTiter-Glo, qHTS (AID 1347063; cut-off not given, nearly all actives have AC50 up to about 30 µM;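 further: compound exposure lasted 48 hours before the viability readout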); conditions: SU-DIPG-IV viability, CellTiter-Glo ATP luminescence
# [10] = viability loss in pontine glioma line – cell-based, SU-DIPG-XXV, MIPE5.0, CellTiter-Glo, qHTS, dose response (AID 1347065; cut-off not given, nearly all actives have AC50 up to about 26 µM;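 further: cells exposed to compound for 48 hours before ATP readout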); conditions: CellTiter-Glo ATP luminescence
# [11] = SU-DIPG-VI glioma cell viability, MIPE4.0 library, CellTiter-Glo luminescence, qHTS (AID 1347066; cut-off not given, nearly all actives have AC50 up to about 30 µM;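 further: cells exposed to compound for 48 hours before readout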); conditions: CellTiter-Glo ATP luminescence
# [12] = SU-DIPG-XXV glioma cell viability, MIPE5.0 library, qHTS (AID 1347068; cut-off not given, nearly all actives have IC50 up to about 30 µM;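 on IC50: cells exposed to compound for 48 hours before viability readout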)
# [13] = sensitizers of A549 cells to miR-34 induction, primary screen, imaging, A549 dox-inducible miR-34, nuclei and caspase counts (AID 1347080;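 active means compounds whose cell count with miR-34 switched on is under 0.7 times the count with it off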); conditions: A549 miR-34 inducible, Hoechst nuclei count, 48 h
# [14] = phospholipid biosynthesis inhibitors in animal cells, primary screen, cell-based, LOPAC library, screen 4 (AID 1347384; call rule not given here); conditions: phospholipid biosynthesis inhibition screen, at 10 µM
# [15] = viability rescue of complex I mutant cybrids, primary screen, cell-based, galactose medium, ATP luminescence (AID 1645843;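 active means z-score of at least 1.8 in each of two replicates, scored against plate mean and spread of sample wells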;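 further: positive z means more ATP and so rescue of galactose-driven cybrid death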); conditions: complex I mutant cybrid cells, 72 h, stronger effect = higher value
# [16] = JHH-DIPG-1 glioma cell viability, MIPE5.0 library, CellTiter-Glo luminescence, qHTS (AID 1347067; cut-off not given, nearly all actives have AC50 up to about 26 µM;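 further: cells exposed to compound for 48 hours before readout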); conditions: JHH-DIPG-1 glioma viability, CellTiter-Glo ATP luminescence
# [17] = survival rescue of mitochondrial mutant cells in low glucose, primary screen, MELAS cybrids, Rieske KO mouse fibroblasts, CellTiter-Glo (AID 1508586;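 active means mean z-score across replicates of 1.96 or higher in either the MELAS or the Rieske mutant cell line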;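 further: z relative to plate mean and SD of compound and empty wells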)
# [18] = growth inhibition of DIPG glioma cells, dose response, cell-based, JHH-DIPG-1, MIPE4.0, CellTiter-Glo, qHTS (AID 1347062; cut-off not given, nearly all actives have AC50 up to about 27 µM;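 on AC50: cells exposed to compound for two days before readout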); conditions: JHH-DIPG-1 viability, CellTiter-Glo ATP luminescence
# [19] = liver-stage malaria parasite growth inhibition, primary screen, cell-based, HepG2, luciferase luminescence, HepG2 viability (AID 624349; in the data active means parasite load remaining mostly below about 12%, no sharp cut-off; inactive means mostly above about 10%;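 further: 100% = mean of DMSO negative control wells on the same plate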); conditions: P. berghei liver stage in HepG2, luciferase luminescence, concentration not given here; parasite load remaining: stronger effect = lower value; viability: measured here: HepG2 viability without parasites
# [20] = stronger effect = lower value, cell number ratio, induced over uninduced
# [21] = measured here: relative caspase fold change +Dox/-Dox
# [22] = measured here: total cells with miR-34 induction, stronger effect = lower value
# [23] = measured here: total cells without miR-34 induction
# [24] = MELAS cybrid survival, CellTiter-Glo 48 h, stronger effect = higher value
# [25] = Rieske KO mouse fibroblast survival, CellTiter-Glo 72 h
structure (smiles),measurement,setting,value
c1cnc2cc3c(cc2n1)C1CNCC3C1,nuclear beta-catenin stimulation,[1]; at 10 µM,-1.2% (inactive)
same,nuclear beta-catenin stimulation,"[1]; stimulation, at 2 µM",-0.4%
same,insulin secretion stimulation,[2],0.7% (inactive)
same,viability decrease,[3],-3.9% (inactive)
same,tube area decrease,[4],23.1% (inactive)
same,GLP1 secretion stimulation,[5],-4% (inactive)
same,inhibition of viability,[6],-2.57% (inactive)
same,viability decrease (inhibition),[7],9.4% (inactive)
same,viability decrease (inhibition),[8],-12.7% (inactive)
same,outcome,[9],inactive
same,outcome,[10],inactive
same,outcome,[11],inactive
same,outcome,[12],inactive
same,fold change,[13]; [20],1.05 (inactive)
same,fold change,[13]; [21],1.76
same,cell count,[13]; [22],11200
same,cell count,[13]; [23],10600
same,outcome,[14],inactive
same,z-score,[15],0.205 (inactive)
N#Cc1c(N(CC(=O)O)CC(=O)O)sc(C(=O)O)c1CC(=O)O,nuclear beta-catenin stimulation,[1]; at 10 µM,-1.5% (inactive)
same,nuclear beta-catenin stimulation,"[1]; stimulation, at 2 µM",-0.9%
same,insulin secretion stimulation,[2],4.8% (inactive)
same,viability decrease,[3],-2.4% (inactive)
same,tube area decrease,[4],0% (inactive)
same,GLP1 secretion stimulation,[5],-1.7% (inactive)
same,inhibition of viability,[6],-4% (inactive)
same,viability decrease (inhibition),[7],-7.1% (inactive)
same,viability decrease (inhibition),[8],-13.8% (inactive)
same,outcome,[10],inactive
same,outcome,[11],inactive
same,outcome,[16],inactive
same,outcome,[12],inactive
Clc1ccc(C(Cn2ccnc2)OCc2ccc(Sc3ccccc3)cc2)c(Cl)c1 (centres undefined),nuclear beta-catenin stimulation,[1]; at 10 µM,8.8% (inactive)
same,nuclear beta-catenin stimulation,"[1]; stimulation, at 2 µM",0%
same,insulin secretion stimulation,[2],6.2% (inactive)
same,viability decrease,[3],110% (active)
same,tube area decrease,[4],110% (active)
same,GLP1 secretion stimulation,[5],16% (inactive)
same,inhibition of viability,[6],112% (active)
same,viability decrease (inhibition),[7],132% (active)
same,viability decrease (inhibition),[8],101% (active)
same,AC50,[9],16600 nM (active)
Cc1cc2c(cc1CC(=O)c1sccc1S(=O)(=O)Nc1onc(C)c1Cl)OCO2,nuclear beta-catenin stimulation,[1]; at 10 µM,1.6% (inactive)
same,nuclear beta-catenin stimulation,"[1]; stimulation, at 2 µM",3%
same,insulin secretion stimulation,[2],-0.3% (inactive)
same,viability decrease,[3],2.7% (inactive)
same,tube area decrease,[4],-20.9% (inactive)
same,GLP1 secretion stimulation,[5],2.9% (inactive)
same,inhibition of viability,[6],20.9% (inactive)
same,viability decrease (inhibition),[7],6.8% (inactive)
same,viability decrease (inhibition),[8],-17.2% (inactive)
same,outcome,[10],inactive
same,AC50,[16],26300 nM (active)
same,fold change,[13]; [20],0.871 (inactive)
same,fold change,[13]; [21],0.772
same,cell count,[13]; [22],7800
same,cell count,[13]; [23],8950
same,z-score,[17]; [24],-0.207 (inactive)
same,z-score,[17]; [25],-0.0127
CCOC(=O)c1ccc(C#Cc2ccc3c(c2)C(C)(C)CCS3)nc1,nuclear beta-catenin stimulation,[1]; at 10 µM,6% (inactive)
same,nuclear beta-catenin stimulation,"[1]; stimulation, at 2 µM",4.9%
same,insulin secretion stimulation,[2],-1.4% (inactive)
same,viability decrease,[3],91.1% (active)
same,tube area decrease,[4],-6% (inactive)
same,GLP1 secretion stimulation,[5],-0.3% (inactive)
same,inhibition of viability,[6],98.6% (active)
same,viability decrease (inhibition),[7],126% (active)
same,viability decrease (inhibition),[8],98.1% (active)
same,outcome,[18],inactive
same,outcome,[11],inactive
same,outcome,[12],inactive
same,fold change,[13]; [20],0.864 (inactive)
same,fold change,[13]; [21],0.957
same,cell count,[13]; [22],7750
same,cell count,[13]; [23],8970
same,z-score,[17]; [24],0.367 (inactive)
same,z-score,[17]; [25],0.684
Cc1ccc(C(=O)c2cc(O)c(O)c([N+](=O)[O-])c2)cc1,parasite load remaining,[19],26.1% (inactive)
same,viability,[19],97%
same,nuclear beta-catenin stimulation,[1]; at 10 µM,5.2% (inactive)
same,nuclear beta-catenin stimulation,"[1]; stimulation, at 2 µM",1.2%
same,insulin secretion stimulation,[2],-0.8% (inactive)
same,viability decrease,[3],43.7% (active)
same,tube area decrease,[4],39.4% (inactive)
same,GLP1 secretion stimulation,[5],-3.6% (inactive)
same,inhibition of viability,[6],55.5% (active)
same,viability decrease (inhibition),[7],84.4% (active)
same,viability decrease (inhibition),[8],67.5% (active)
same,outcome,[18],inactive
same,outcome,[10],inactive
same,outcome,[16],inactive
same,outcome,[12],inactive
same,fold change,[13]; [20],0.985 (inactive) and 0.843 (inactive)
same,fold change,[13]; [21],0.594 and 0.464
same,cell count,[13]; [22],8860 and 9320
same,cell count,[13]; [23],8990 and 11100
same,z-score,[17]; [24],-0.224 (inactive) and 0.125 (inactive) and 0.577 (inactive)
same,z-score,[17]; [25],-0.152 and -0.0292 and 1.07
same,z-score,[15],-0.715 (inactive)
CC(C)OC(=O)OCOP(=O)(CO[C@H](C)Cn1cnc2c(N)ncnc21)OCOC(=O)OC(C)C,nuclear beta-catenin stimulation,[1]; at 10 µM,6.3% (inactive)
same,nuclear beta-catenin stimulation,"[1]; stimulation, at 2 µM",3%
same,insulin secretion stimulation,[2],13.8% (inactive)
same,viability decrease,[3],2.2% (inactive)
same,tube area decrease,[4],65.2% (active)
same,GLP1 secretion stimulation,[5],-1.8% (inactive)
same,inhibition of viability,[6],32.1% (inactive)
same,viability decrease (inhibition),[7],22.7% (inactive)
same,viability decrease (inhibition),[8],47.8% (inactive)
same,outcome,[18],inactive
same,outcome,[9],inactive
same,outcome,[11],inactive
O=[N+]([O-])c1cncn1CCN1CCOCC1,nuclear beta-catenin stimulation,[1]; at 10 µM,-1.1% (inactive)
same,nuclear beta-catenin stimulation,"[1]; stimulation, at 2 µM",0.4%
same,insulin secretion stimulation,[2],0.4% (inactive)
same,viability decrease,[3],-4.6% (inactive)
same,tube area decrease,[4],13.6% (inactive)
same,GLP1 secretion stimulation,[5],-1.3% (inactive)
same,inhibition of viability,[6],-5% (inactive)
same,viability decrease (inhibition),[7],-2.7% (inactive)
same,viability decrease (inhibition),[8],-11.2% (inactive)
same,outcome,[10],inactive
same,outcome,[16],inactive
same,outcome,[12],inactive
CC(=O)OCC(=O)[C@@]12N=C(C)O[C@@H]1C[C@H]1[C@@H]3CCC4=CC(=O)C=C[C@]4(C)[C@H]3[C@@H](O)C[C@@]12C,nuclear beta-catenin stimulation,[1]; at 10 µM,1.5% (inactive)
same,nuclear beta-catenin stimulation,"[1]; stimulation, at 2 µM",3.9%
same,insulin secretion stimulation,[2],2.95% (inactive)
same,viability decrease,[3],0.4% (inactive)
same,tube area decrease,[4],2.2% (inactive)
same,GLP1 secretion stimulation,[5],1.7% (inactive)
same,inhibition of viability,[6],-21.6% (inactive)
same,viability decrease (inhibition),[7],14.8% (inactive)
same,viability decrease (inhibition),[8],-6.8% (inactive)
same,outcome,[18],inactive
same,outcome,[11],inactive
same,outcome,[12],inactive
same,z-score,[17]; [24],0.598 (inactive)
same,z-score,[17]; [25],1.06
CC(C)(C)C(=O)Oc1ccc(S(=O)(=O)Nc2ccccc2C(=O)NCC(=O)O)cc1,nuclear beta-catenin stimulation,[1]; at 10 µM,0.7% (inactive)
same,nuclear beta-catenin stimulation,"[1]; stimulation, at 2 µM",1.7%
same,insulin secretion stimulation,[2],0% (inactive)
same,viability decrease,[3],66% (active)
same,tube area decrease,[4],-2.9% (inactive)
same,GLP1 secretion stimulation,[5],0.3% (inactive)
same,inhibition of viability,[6],24.1% (inactive)
same,viability decrease (inhibition),[7],70% (active)
same,viability decrease (inhibition),[8],3.4% (inactive)
same,outcome,[18],inactive
same,outcome,[12],inactive
same,fold change,[13]; [20],1.07 (inactive)
same,fold change,[13]; [21],1.11
same,cell count,[13]; [22],10600
same,cell count,[13]; [23],9900
same,outcome,[14],inactive
same,z-score,[15],0.85 (inactive)
CC(C)C[C@H](NC(=O)[C@H](CCc1ccccc1)NC(=O)CN1CCOCC1)C(=O)N[C@@H](Cc1ccccc1)C(=O)N[C@@H](CC(C)C)C(=O)[C@@]1(C)CO1,nuclear beta-catenin stimulation,[1]; at 10 µM,106% (active)
same,nuclear beta-catenin stimulation,"[1]; stimulation, at 2 µM",129%
same,insulin secretion stimulation,[2],6.05% (inactive)
same,viability decrease,[3],117% (active)
same,tube area decrease,[4],110% (active)
same,GLP1 secretion stimulation,[5],5.2% (inactive)
same,inhibition of viability,[6],124% (active)
same,viability decrease (inhibition),[7],150% (active)
same,viability decrease (inhibition),[8],101% (active)
same,AC50,[18],18.7 nM (active)
same,AC50,[9],23.5 nM (active)
same,AC50,[10],5.25 nM (active)
same,AC50,[11],93.5 nM (active)
same,AC50,[16],10.5 nM (active)
same,IC50,[12],93.4 nM (active)
